Unmarked numbers belong to inactive results. Activity calls are given as the source filed them. Calls come from the whole dose curve; as a rule, active = well fitted curve in the direction sought with a large enough effect; inactive = no such curve, though single readings can be large or run the other way.

In the assay the target is Epidermal growth factor receptor (Homo sapiens) (UniProt P00533). The assay is described as follows: Assay for Inhibitors of the ERK Signaling Pathway using a Homogeneous Screening Assay: EGFR Kinase Inhibition. Conditions: homogeneous biochemical assay; series mostly up to 21.9 µM; activity change, negative = inhibition: at the top concentration. An excerpt: qHTS Assay for Inhibitors of the ERK Signaling Pathway using a Homogeneous Screening Assay
Sequence of Epidermal growth factor receptor (Homo sapiens) (P00533 whole entry, looked up): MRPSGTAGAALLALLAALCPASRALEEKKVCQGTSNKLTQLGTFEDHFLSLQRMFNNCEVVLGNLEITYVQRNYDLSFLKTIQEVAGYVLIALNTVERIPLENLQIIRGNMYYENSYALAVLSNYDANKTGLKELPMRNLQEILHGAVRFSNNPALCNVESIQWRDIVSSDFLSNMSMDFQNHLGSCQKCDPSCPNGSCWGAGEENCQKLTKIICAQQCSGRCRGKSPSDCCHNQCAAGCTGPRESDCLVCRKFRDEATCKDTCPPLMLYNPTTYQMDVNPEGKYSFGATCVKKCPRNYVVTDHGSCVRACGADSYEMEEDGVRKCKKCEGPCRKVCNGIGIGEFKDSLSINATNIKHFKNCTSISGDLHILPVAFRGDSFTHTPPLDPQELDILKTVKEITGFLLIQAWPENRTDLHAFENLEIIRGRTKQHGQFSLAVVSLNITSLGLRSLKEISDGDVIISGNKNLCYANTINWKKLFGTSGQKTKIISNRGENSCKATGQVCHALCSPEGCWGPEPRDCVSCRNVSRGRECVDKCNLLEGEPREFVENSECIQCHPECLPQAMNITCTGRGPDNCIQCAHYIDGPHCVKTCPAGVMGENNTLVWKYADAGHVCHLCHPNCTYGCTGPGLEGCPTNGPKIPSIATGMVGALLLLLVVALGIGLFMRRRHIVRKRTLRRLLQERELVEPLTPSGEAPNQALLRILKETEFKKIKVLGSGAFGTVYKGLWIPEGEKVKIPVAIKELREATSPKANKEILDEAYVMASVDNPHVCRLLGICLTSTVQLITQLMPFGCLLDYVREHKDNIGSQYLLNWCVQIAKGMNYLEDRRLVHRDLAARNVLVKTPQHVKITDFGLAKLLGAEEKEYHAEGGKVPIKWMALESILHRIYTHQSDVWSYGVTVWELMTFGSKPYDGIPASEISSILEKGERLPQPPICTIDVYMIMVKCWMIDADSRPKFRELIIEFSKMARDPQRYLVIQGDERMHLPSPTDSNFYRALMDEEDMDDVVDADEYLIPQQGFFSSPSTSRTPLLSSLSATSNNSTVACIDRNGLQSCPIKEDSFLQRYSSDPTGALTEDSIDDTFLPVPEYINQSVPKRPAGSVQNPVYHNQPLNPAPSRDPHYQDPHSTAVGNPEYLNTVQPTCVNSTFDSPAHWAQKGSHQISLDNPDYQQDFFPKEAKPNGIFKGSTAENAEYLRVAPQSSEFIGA
NIH Chemical Genomics Center [NCGC]
NIH Molecular Libraries Screening Centers Network [MLSCN]
Assay Submitter (PI): Dr. Wei Zheng, NCGC/NIH
The Ras/extracellular-signal-regulated kinase (ERK) mitogen activated protein (MAP) kinase signaling pathway (ERK1/2 cascade) plays is a key role in transmitting signals from the cell surface to the nucleus (Nishida and Gotoh 1993; Chang and Karin, 2001). The cascade is initiated by the small G-protein Ras, which recruits Raf […], where activation occurs. Alternatively, this pathway can be activated by elevating intracellular cAMP.
Activation of the ERK pathway is essential in increased cell division and cell survival. Sustained and constitutive activation of the ERK pathway, however, has been linked to uncontrolled cell proliferation, increased cell survival, and tumor progression. Thus, the ERK has been as an attractive target for cancer chemotherapy in the past few years (Sebolt-Leopold and Herrera, 2004). Given its physiological and pathological importance, assessment of ERK phosphorylation has been broadly performed in both basic research and drug discovery. Most assays for the measurement of ERK phosphorylation use the antibody-based detection methods, such as western blot and ELISA. These assays require multiple reagent additions with cell wash steps and are not suitable for high-throughput screening.
The current cell-based ERK phosphorylation assay was performed using AlphaScreen platform. AlphaScreen is a two bead-based proximity-dependent chemical energy transfer luminescent assay platform. The assay reagents (ERK SureFire(TM) kit) were supplied from TGR BioSciences (Australia). In the presence of specific antibodies, phosphorylated ERK will bring "donor" and "acceptor" beads to a proximity range (<200 nm), and subsequently lead a chemical luminescent reaction upon exciting donor beads with 680 nm laser. To validate pathway hits from the cell-based assay, enzyme assays consisting of EGFR tyrosine kinase, Raf and MEK were used as a means of deciphering the enzymes of target for the prioritized group of compounds derived from the HEK-293 cell based assay. The compounds were tested against significant members of the ERK signaling pathway EGFR and EGFR mutants (EGFR L858R, EGFR T790M, and EGFR L858R T790M). In order to establish the specificity of the prioritized compounds for EGFR and EGFR mutants, the compounds were also assayed against other important ERK signaling pathway enzymes, c-RAF and MEK-1.
NCGC Assay Protocol Summary:
The HTRF kinase assay (components supplied as kit by Cisbio) was chosen for the EGFR and EGFR mutant enzyme assays that applied the time resolved fluorescence resonance energy transfer (TR-FRET) principle. A peptide substrate is labeled with a biotin that can bind to XL665 labeled streptavidin and the anti-phosphoresidue antibody is labeled with Eu+. Upon phosphorylation of the substrate, the antibody binds to phosphorylated substrate that enables TR-FRET detection in homogenous assay format.
An HTRF Kinease TK assay kit (Cisbio, Bedford, MA) was used to develop the EGFR and EGFR mutant assays (Harbert et al., 2008. Harbert C, Marshall J, Soh S, Steger K. Development of a HTRF Kinase Assay for Determination of Syk Activity. Current Chemical Genomics. 1: 20-26. 2008). EGFR and EGFR mutants were obtained from Invitrogen. […]
For `Cc1nc2c(=O)n(C)c(=O)nc-2n(C)n1`, the result was inactive.

For `CCn1nc(-c2ccccc2)nc2c(=O)n(C)c(=O)nc1-2`, the “activity change, negative = inhibition” value is -14.2% [at 65.8 µM].

For the compound `CN1CCN(c2cccc3c2C(=O)c2ccccc2C3=O)CC1`, the “activity change, negative = inhibition” value is -7.67%.

In the case of `CCn1nc(-c2cccs2)nc2c(=O)n(C)c(=O)nc1-2`, the “activity change, negative = inhibition” value is -15.7% [at 65.8 µM]. On the same count and under the same terms, under `Cn1nc(-c2ccccc2)nc2c(=O)n(C)c(=O)nc1-2` stands -16.4%.
